# Test results reported in article PMC4336329 (PLoS ONE, 2015).
# Hit rate of the full screen: of about 310,000 compounds, about 14,000 (4.5%) showed an effect of 50% or more. The effect is printed as a negative number. Many of the other results were omitted from the sample, so strong results are more common in it than they were.
# Molecular target: human ether-à-go-go-related gene (hERG) potassium channel (human, UniProt Q12809)
# Assay: primary screen, population patch clamp on CHO cells stably expressing hERG; higher = less effect of the substance
# 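Further: peak tail current of the secondary pulse compared with the same well before compound.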
# Sequence of human ether-à-go-go-related gene (hERG) potassium channel (Q12809 whole entry, looked up): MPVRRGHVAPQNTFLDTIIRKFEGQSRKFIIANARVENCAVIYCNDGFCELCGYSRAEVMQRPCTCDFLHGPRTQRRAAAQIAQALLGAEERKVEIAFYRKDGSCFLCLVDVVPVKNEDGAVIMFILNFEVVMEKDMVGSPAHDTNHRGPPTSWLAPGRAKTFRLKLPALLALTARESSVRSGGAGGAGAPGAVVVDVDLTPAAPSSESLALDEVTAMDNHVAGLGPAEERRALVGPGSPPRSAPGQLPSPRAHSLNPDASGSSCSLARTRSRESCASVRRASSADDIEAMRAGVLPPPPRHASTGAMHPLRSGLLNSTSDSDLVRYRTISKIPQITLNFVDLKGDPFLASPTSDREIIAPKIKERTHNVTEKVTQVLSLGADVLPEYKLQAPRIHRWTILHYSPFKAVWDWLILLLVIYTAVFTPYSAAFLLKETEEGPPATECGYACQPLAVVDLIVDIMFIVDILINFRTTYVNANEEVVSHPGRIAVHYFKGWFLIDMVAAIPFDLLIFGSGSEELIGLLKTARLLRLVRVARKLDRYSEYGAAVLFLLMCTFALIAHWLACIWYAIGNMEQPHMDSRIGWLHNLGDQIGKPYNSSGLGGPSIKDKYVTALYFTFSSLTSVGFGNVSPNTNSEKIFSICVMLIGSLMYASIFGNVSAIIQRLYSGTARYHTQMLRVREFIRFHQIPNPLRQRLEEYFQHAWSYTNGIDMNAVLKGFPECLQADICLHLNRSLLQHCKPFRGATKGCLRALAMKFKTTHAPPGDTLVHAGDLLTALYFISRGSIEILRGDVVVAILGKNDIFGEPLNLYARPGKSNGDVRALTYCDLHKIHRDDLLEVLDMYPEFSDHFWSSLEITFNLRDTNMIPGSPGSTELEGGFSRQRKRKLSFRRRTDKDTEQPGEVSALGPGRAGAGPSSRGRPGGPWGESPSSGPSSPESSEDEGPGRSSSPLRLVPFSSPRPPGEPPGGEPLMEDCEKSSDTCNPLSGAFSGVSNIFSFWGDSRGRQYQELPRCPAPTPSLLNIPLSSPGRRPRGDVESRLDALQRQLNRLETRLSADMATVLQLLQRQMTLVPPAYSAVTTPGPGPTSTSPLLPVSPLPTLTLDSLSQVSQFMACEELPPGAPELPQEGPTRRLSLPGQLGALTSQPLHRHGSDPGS
row,Compound,"hERG current change (%, negative = inhibition) at 10uM [%]"
1,COc1ccc(NC(=O)CO/N=C2/CCCc3nonc32)c(OC)c1,11.1
2,Cc1ccc(NC2=Nc3ccccc3CC2)cc1,-18.2
3,CNC(=O)c1cc2c(=O)n3cc(C)ccc3nc2n(C(C)C)c1=N,-77.1
4,C/C(CC(=O)NC(C)(C)C)=N\NC(N)=S,20
5,Cc1cccc(Cc2nnc(CCC(=O)N(C)C3CCOC3)o2)c1 (stereo not drawn),18.6
6,COc1ccc(-c2sc(Nc3ccccc3)n[n+]2-c2ccc(F)cc2)c(OC)c1OC.[Cl-],-72.2
7,O=C(O)C1CC=CCC1C(=O)NC12CC3CC(CC(C3)C1)C2 (stereo not drawn),3.51
8,O=C(Nc1ccccc1Cl)N1CCN(C/C=C/c2ccccc2)CC1,-25.9
9,CC(C)(C)OC(=O)N1CCC(CC2CC(c3ccccc3)=NO2)(C(=O)O)CC1 (stereo not drawn),14.7
10,O=C(Nc1ccc2c(c1)OCO2)NC1CCN(Cc2ccccc2)CC1,-24.8
11,CCOc1ccc(-c2cc(C(=O)NCCCn3ccnc3)c3ccccc3n2)cc1,-16
12,CCOc1ccc(NC(=O)Cn2cc(C(=O)CC)c3ccccc32)cc1,14.7
13,Cc1ccc(C(CNS(=O)(=O)c2ccc(Br)cc2)N2CCN(C)CC2)cc1 (stereo not drawn),-72.4
14,Cn1nc(C(=O)NCCCN2CCCCC2)c2c1-c1ccccc1SC2,-66
15,CC1CCCN(CCS(=O)(=O)c2ccccc2)C1 (stereo not drawn),3.59
16,CC1CCN(CCC(=O)N2CCCc3c2c(=O)oc2ccc(O)cc32)CC1,-14
17,CCOc1ccc(C(O)(c2ccccc2)C(CN2CCCC2)c2ccccc2)cc1.Cl (stereo not drawn),-34
18,COc1ccc(/C=C(\NC(=O)c2ccccc2)C(=O)NCCN2CCOCC2)cc1OC,23
19,Cc1ccc(-n2nnnc2SCC(=O)NC2CCCc3ccccc32)c(C)c1 (stereo not drawn),-7.69
20,O=C1c2ccccc2C(Nc2ccc3c(c2)OCCO3)N1Cc1ccccc1 (stereo not drawn),-18.2
21,CCCn1c(N2CCN(C(=O)NCc3ccccc3)CC2)nc2ccccc21,-67.9
